Bioassay records from PubChem BioAssay.
This excerpt belongs to a sample that is enriched for hits.
Marburg entry inh: blocks Marburg virus binding to or entry into cells. Marburg virus pseudotyped entry inhibition, cell reporter. Potency, µM (series often up to 37.8 µM), hits mostly inhibitors. 300,000 tested, 1.8% active. AID 540276; calls by dose curve; tested in HEK293 cells
AMA1 RON2 block: AMA1-RON2 (P. falciparum) interaction inhibition; 360,000 tested, 0.2% active; AlphaScreen AMA1-biotinylated RON2 peptide binding; Potency, µM (series often up to 58.2 µM), most hits filed as inhibitors; active means well fitted inhibition curve with a large enough effect; inconclusive means small, poorly fitted or top-dose-only effect; inactive means no such curve, though single readings can be large or run the other way; further: nearly all actives have a fitted effect of over 45% in size
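AMA1 (3D7) with his tag at 25 nM final met compounds first, then biotinylated RON2 peptide at 25 nM; detection used donor plus acceptor beads, 10 µg/mL apiece, read by AlphaScreen after 30 min at room temperature.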
LASV entry inh: blocks Lassa virus binding to or entry into cells; Lassa virus pseudotype entry inhibition, cell reporter; Potency, µM (highest dose often 37.9 µM), most hits filed as inhibitors; 300,000 tested, 1.2% active; calls by dose curve; tested in HEK293 cells; further: nearly all actives have a fitted effect of over 50% in size
Cycloheximide cs: affects cycloheximide protein synthesis inhibition readout, counter-screen. cell reporter, cycloheximide protein synthesis inhibition counterscreen. max response, %. 300,000 tested, 12% active; in the data active means max response mostly above about 13%, no sharp cut-off; inactive means mostly below about 14%; further: read at 38.3 µM for the half of the compounds with a filed dose
Shiga toxin inh: blocks Shiga toxin action in Vero cells; Vero cells, Shiga toxin protein synthesis inhibition reporter; AID 2315; inhibition, % at 38.7 µM; 290,000 tested, 9.2% active; in the data active means inhibition mostly above about 28%, no sharp cut-off; inactive means mostly below about 43%
Numbers stand for hits; ! = not active in a repeat; [ ] = remark or other dose.

For CCn1c(SCC(=O)Nc2ccc(Cl)cc2)nc2nc3c(cc2c1=O)CCCC3 the results were Marburg entry inh inactive, AMA1 RON2 block inactive, LASV entry inh inactive, Cycloheximide cs inactive and Shiga toxin inh inactive.
`O=c1c2ccccc2nnn1COc1ccc(Cl)cc1Br` gave Marburg entry inh inactive, AMA1 RON2 block inactive, LASV entry inh inconclusive, Cycloheximide cs 29.4 and Shiga toxin inh inactive.
Screening Cc1nn(C)c(C(=O)NC(=S)Nc2ccc([N+](=O)[O-])cc2)c1Cl returned Marburg entry inh inactive, AMA1 RON2 block inactive, LASV entry inh inactive, Cycloheximide cs inactive and Shiga toxin inh inactive.
`C=CCNC(=O)C1CCN(S(=O)(=O)c2ccc3ccccc3c2)CC1` gave AMA1 RON2 block inactive, Cycloheximide cs inactive and Shiga toxin inh inactive.
COc1ccc(/C=N/NC(=O)c2ccoc2C)cc1COc1c(C)cccc1C was read as Marburg entry inh 5.6µM, AMA1 RON2 block inactive, LASV entry inh inconclusive, Cycloheximide cs 33 and Shiga toxin inh 117.
`CCOC(=O)c1ccc(NCc2nc3ccccc3[nH]2)cc1` gave Marburg entry inh inactive, AMA1 RON2 block inactive, LASV entry inh inactive, Cycloheximide cs 53 and Shiga toxin inh 73.
Screening COc1ccc(-c2csc(NC(=O)CSCc3c(C)noc3C)n2)cc1OC returned Marburg entry inh inconclusive, AMA1 RON2 block inactive, LASV entry inh 11.2µM, Cycloheximide cs inactive and Shiga toxin inh inactive.
`CCC(NC(=O)Nc1cc(OC)ccc1OC)c1c(-n2cccc2)sc2c1CCN(CC)C2` (stereo unspecified) gave LASV entry inh inactive.
`Cc1nc2cc(Nc3ccncc3)ccc2s1` gave Marburg entry inh inactive, AMA1 RON2 block inactive, LASV entry inh inactive, Cycloheximide cs inactive and Shiga toxin inh inactive.
`COc1ccc(C(=O)N2CCOC2CNC(=O)C(=O)NCc2ccccn2)cc1` (stereo unspecified) gave AMA1 RON2 block inactive.
`COc1ccc(-c2nc3n(n2)C(c2ccccc2F)C(C(=O)Nc2cccnc2)=C(C)N3)cc1OC` (stereo unspecified) gave Marburg entry inh inactive and LASV entry inh inactive.
CNC(=S)N/N=C/c1ccccc1Cl was read as Marburg entry inh inactive, AMA1 RON2 block inactive, LASV entry inh inactive, Cycloheximide cs inactive and Shiga toxin inh inactive.
Cc1ccc(-c2nc(-c3ccccc3)no2)c(Cl)c1 was read as AMA1 RON2 block inactive, Cycloheximide cs inactive and Shiga toxin inh inactive.
For CCC[C@H]1COCCS(=O)(=O)N1Cc1ccc(Br)cc1 the results were Cycloheximide cs inactive and Shiga toxin inh inactive.
For COc1ccc(C(=O)NCc2ccc(N3CCN(C)CC3)cc2)cc1 the results were Marburg entry inh inactive, AMA1 RON2 block inactive, LASV entry inh inactive, Cycloheximide cs inactive and Shiga toxin inh inactive.
COc1ccc(/C=N\NC(=O)c2ccccc2F)cc1COc1ccc(F)cc1F was read as Marburg entry inh inconclusive, AMA1 RON2 block inactive, LASV entry inh inconclusive, Cycloheximide cs 23.9 and Shiga toxin inh 32.1.
For O=C(O)c1cc(-c2ccc3c(c2)OCO3)nc2ccccc12 the results were Marburg entry inh inactive, AMA1 RON2 block inactive, LASV entry inh inactive, Cycloheximide cs inactive and Shiga toxin inh inactive.
Cc1ccc(-n2ncc3c2ncn2c(C)nnc32)cc1C was read as Marburg entry inh inactive, AMA1 RON2 block inactive, LASV entry inh inactive, Cycloheximide cs 29.5 and Shiga toxin inh 62.9.
`Cn1cccc1/C=C1\SC(=S)N(Nc2ccccc2)C1=O` gave AMA1 RON2 block inactive, Cycloheximide cs 37 and Shiga toxin inh 51.
`Cc1ccc(NC(=O)Cn2nnc(C(=O)NCc3ccc4c(c3)OCO4)c2N)cc1Cl` gave LASV entry inh inactive.
`CCC(CC)c1nnc(NC(=O)c2ccc3c(c2)OCO3)s1` gave Marburg entry inh inconclusive, AMA1 RON2 block inactive, LASV entry inh inconclusive, Cycloheximide cs 19 and Shiga toxin inh 62.
Screening CNc1ccc(Br)cc(C(=O)/C=C/c2ccc(Cl)cc2Cl)c1=O returned Marburg entry inh inconclusive, AMA1 RON2 block inactive, LASV entry inh inconclusive, Cycloheximide cs inactive and Shiga toxin inh inactive.
`COC(=O)c1c(-c2ccc(F)cc2)csc1NC(=O)c1ccco1` gave Marburg entry inh inactive, AMA1 RON2 block inactive, LASV entry inh inconclusive, Cycloheximide cs 61 and Shiga toxin inh 94.
For O=C(Nc1ccc(NC(=O)c2cc3ccccc3o2)cc1)c1ccccc1 the results were LASV entry inh inactive.
For COc1ccc(-c2cc(N)n(S(=O)(=O)c3c(F)c(F)c(F)c(F)c3F)n2)cc1OC the results were Marburg entry inh 2.31µM, AMA1 RON2 block inactive, LASV entry inh inconclusive, Cycloheximide cs 13.8 and Shiga toxin inh 32.9.
For C(=N\Nc1nc2ccccc2s1)/c1cccs1 the results were Marburg entry inh inconclusive, AMA1 RON2 block inactive, LASV entry inh inconclusive, Cycloheximide cs 50 and Shiga toxin inh 103.
`COc1ccc(CNC(=O)COC(=O)Cc2ccc(Br)cc2)cc1` gave Marburg entry inh inconclusive, AMA1 RON2 block inactive and LASV entry inh inactive.
Screening Cc1ccc(C(=O)N[C@H](C(=O)Nc2sccc2C(N)=O)C(C)C)cc1 returned Marburg entry inh inactive, AMA1 RON2 block inactive, LASV entry inh inconclusive, Cycloheximide cs 18 and Shiga toxin inh inactive.
COc1ccc(C)cc1S(=O)(=O)N1CC(C)OC(C)C1 (stereo unspecified) was read as Marburg entry inh inactive, AMA1 RON2 block inactive, LASV entry inh inactive, Cycloheximide cs 37.9 and Shiga toxin inh inactive.
Screening O=C1CC(C(F)(F)C(F)(F)C(F)(F)F)=Nc2ccccc2N1 returned Marburg entry inh inactive, AMA1 RON2 block inactive, LASV entry inh inactive, Cycloheximide cs inactive and Shiga toxin inh inactive.
Oc1ccc(/C=N/Nc2nc(-c3ccc(Cl)cc3)cc(C(F)(F)F)n2)cc1 was read as Marburg entry inh 11.2µM, AMA1 RON2 block inactive[11.6 µM], LASV entry inh inconclusive, Cycloheximide cs inactive and Shiga toxin inh inactive.
`O=C(Nc1ccncc1)c1cc(C2CCCCN2C(=O)CCc2ccccc2)on1` (stereo unspecified) gave AMA1 RON2 block inactive.
Screening Cc1ccc(CSCC(=O)Nc2ccccc2)cc1 returned Marburg entry inh inconclusive, AMA1 RON2 block inactive, LASV entry inh inactive, Cycloheximide cs 32 and Shiga toxin inh 26.
COC(=O)c1ccc(COc2cccnc2[N+](=O)[O-])cc1 was read as Marburg entry inh inactive, AMA1 RON2 block inactive, LASV entry inh inactive, Cycloheximide cs 24 and Shiga toxin inh 35.
O=C(Nc1cc(NC(=O)c2ccccc2F)ccc1Cl)c1ccccc1 was read as Marburg entry inh inconclusive, AMA1 RON2 block inactive, LASV entry inh inactive, Cycloheximide cs inactive and Shiga toxin inh inactive.
COc1ccccc1CC(=O)Nc1cc2oc3ccccc3c2cc1OC was read as Marburg entry inh inconclusive, AMA1 RON2 block inactive, LASV entry inh inactive, Cycloheximide cs 25 and Shiga toxin inh inactive.
